# SNCA viab count: reduces viability of HEK-293 SNCA reporter cells | HEK-293-SNCA-luc viability, GF-AFC fluorescence, 24 h | hit rate 0.12% among 150,000 | AID 1671193 | Potency, µM (top dose mostly 57.1 µM), inactives show at the top dose activity change, negative = cytotoxicity, usual class: cytotoxic;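 further: potency means the concentration at half of the fitted maximal effect; 0% = DMSO-treated cells and -100% = medium-only wells without cells; nearly all actives have a fitted effect of over 30% in size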
#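 Cytotoxicity counterscreen: after 24 h compound treatment of genome-edited SNCA-luciferase HEK-293 cells, live-cell protease substrate GF-AFC read by fluorescence after 30 min; activity scaled between DMSO (0%) and medium-only (-100%), curves Hill-fitted.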
# SNCA expr inh: inhibitors of alpha-synuclein (SNCA) gene expression; HEK-293 SNCA-luciferase knock-in, luminescence, 24 h; Potency, µM (top dose mostly 57.2 µM), without a hit: at the highest dose activity change, negative = inhibition, usual class: inhibitors; hit rate 0.17% among 140,000; AID 1671194;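 further: potency means the concentration at half of the fitted maximal effect; plate controls were DMSO cells for no effect and cell-free wells for full effect; nearly all actives have a fitted effect of over 45% in size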
# KDM5B inh: inhibitors of human KDM5B histone demethylase; hit rate 2.6% among 220,000; Q9UGL1; Potency, µM (series often up to 57.7 µM), usual class: inhibitors; KDM5B demethylase, FDH-coupled NADH fluorescence (FDH is formaldehyde dehydrogenase); further: potency means the concentration at half of the fitted maximal effect; 0% is about no effect; nearly all actives have a fitted effect of over 70% in size
#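 KDM5BΔAP (200 nM final) in 50 mM HEPES pH 7.5, 0.01% Tween-20 was preincubated 10 min at RT with compound over a concentration range. Substrate mix (H3K4me3 12.5 µM, α-KG 25 µM, Fe²⁺, ascorbate, NAD⁺, FDH) was added, and NADH fluorescence change over 30 min gave dose-response curves.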
# IP6K1 inh: inhibitors of human IP6K1 | IP6K1 kinase, ADP-Glo luminescence, 2 h; active compounds read low | activity change, % (series mostly up to about 58 µM) | hit rate 0.81% among 140,000 | AID 1645851; in the data active means activity change below about -25%; further: on the % scale 0 is the no-effect control and ±100 the full control effect
#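 ADP-Glo luminescence measures ADP made by human IP6K1 during a 2 h RT reaction with ATP/IP6 (mix at 1.3 mM/130 uM); top library doses 57.5 and 19.1 uM final.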
# An asterisk follows results filed as active; i = inactive; ? = inconclusive; / = no result given; [ ] = remark or other dose. The list is not random: actives were taken first. Their share in the collection is about 3%. Unless noted, the call rests on the fitted dose curve; in most records, active means well fitted curve in the direction sought with a large enough effect; inconclusive means small, poorly fitted or top-dose-only effect, or another doubt; inactive means no such curve, though single readings can be large; an effect the other way counts as inactive or inconclusive.
SMILES,SNCA viab count,SNCA expr inh,KDM5B inh,IP6K1 inh
Cn1c(N2CCCCC2)nc2c1c(=O)n(Cc1ccccc1)c(=O)n2C,/,/,i,/
COc1ccccc1C(=O)N1CCn2c(nn(-c3ccc(C(F)(F)F)cc3)c2=O)C1,-14.5%,?,79.4µM*,-1.5
CCOC(=O)C1=C(C)N(C2CC2)C(=O)NC1c1ccccc1OC(F)F (stereo not drawn),/,/,i,/
Clc1ccc(CN2CCC[C@H]2c2nc(-c3ccc(N4CCOCC4)nc3)no2)cc1,-8.7%[87.6 µM],2.4%[87.6 µM],35.5µM*,24.8
Cc1cccc(OCC(=O)NC(C)C(=O)N2CCN(c3ccccn3)CC2)c1 (stereo not drawn),9.2%,1.1%,35.5µM*,19.1
CCN1CCC(N(Cc2ccc3c(c2)OCO3)C(=O)Nc2ccc(OC)cc2OC)CC1,/,/,i,/
COc1ccc(C(=O)NCc2nnc3ccc(-c4ccc(C)c(C)c4)nn23)c(OC)c1,-24.3%,-16.7%,?,-13.1
O=C(NCc1nnc2cc(-c3nc(C4CC4)no3)ccn12)c1ccc(F)cc1,-5.4%,11.5%,i,-5.2
CC1(C)CNC(=O)c2nc(CCN3CCCc4ccccc43)[nH]c2C1,3.3%,-2.8%,15.8µM*,-13.0
Cc1cn2nc(C(=O)Nc3ccc4c(c3)OCO4)cc2c(N(C)Cc2ccccc2)n1,-6.9%,43.8%,?,5.0
COc1ccc(-c2cc(C(=O)NCCc3cnc[nH]3)c3c(c2)N(C)CCO3)cc1OC,-15.8%[87.6 µM],23.7%[87.6 µM],31.6µM*,-15.7
CN(Cc1ccc(CN2CCCC(O)(CO)C2)o1)S(C)(=O)=O (stereo not drawn),-1.6%,3.6%,i,4.1
COC(=O)N1CCC(N2C(=O)c3c(c(C)nn3-c3ccccc3)C2C2CC2)C1 (stereo not drawn),/,/,/,-0.5
CC1=C(C)C(=O)OC(C(C)C2CCC3C4C5OC5C5(O)CC(OC6OC(CO)C(OC7OC(C)C(O)C(O)C7O)C(O)C6O)CC(O)C5(C)C4CCC23C)C1 (stereo not drawn),8.1%[23.9 µM],/,/,-3.9
COc1ccc(NC(=O)c2c(C)oc3ccn(Cc4cccc(F)c4)c(=O)c23)cc1F,-2.8%,-4.7%,i,4.9
CC(C)NC(=O)C1CCCN(c2nccc(Nc3ccccc3F)n2)C1 (stereo not drawn),-9.7%[12.5 µM],?,/,7.0
O=C(NCc1ccc(F)cc1F)c1cc2n(n1)CC(c1ccc3c(c1)OCO3)OC2 (stereo not drawn),-8.9%,6.9%,28.2µM*,5.3
Cc1cccc(CNC(=O)c2cc3c(N4CCCC4)nc(C)cn3n2)c1,12.3%,13.2%,i,7.1
COc1ccc(Nc2nc(-c3c(C)noc3C)cc3cc(CN(C)C)oc23)cn1,?,11.2%[87.6 µM],?,24.9
COc1ccc(NC(=O)C2CC(=O)N(c3n[nH]c4cccc(F)c34)C2)cc1 (stereo not drawn),2.1%,-0.4%,25.1µM*,7.1
CCOc1ccc(-c2cc3c(=O)n(CCNC(=O)c4ccc(OC)cc4)ccn3n2)cc1,-2.9%,55.1%,?,2.3
Cc1cccc(-c2nc3cnccn3c2NCCC(=O)N2CCCCC2)c1,22.8%,-0.5%,28.2µM*,5.9
Cc1c(C(=O)N(C)c2ccccc2)nnn1-c1ccccc1F,/,/,i,/
Cc1cc(-c2cc3c(nc2-c2ccccc2)nc(C(=O)NCCN(C)C)n3C)ccn1,-10.3%[87.6 µM],9.1%[87.6 µM],i,2.8
COc1cc2c(cc1OC)C(C[C@H]1CN(C(=O)Nc3ccc(Cl)cc3)CC[C@H]1CC(=O)O)=NCC2,-2.0%,11.6%,28.2µM*,13.5
SMILES,SNCA viab count,SNCA expr inh,KDM5B inh,IP6K1 inh
O=C(c1cc[nH]c(=O)c1)N1C[C@@H](COCC2CC2)[C@H](c2ccccn2)C1,4.8%,-5.4%,28.2µM*,6.0
CCN1CCN(CCNC(=O)c2cc(-c3ccc(Cl)cc3)cn2CC)CC1,-7.9%,-28.0%,i,-0.1
CC(=O)N1CCC(c2nnc3n2CCNC3)CC1,-0.9%[87.6 µM],-23.8%[87.6 µM],112µM*,19.6
O=C(NCc1ccc(-c2cnc3c(Oc4ccccc4)nccn23)cc1)c1ccn[nH]1,2.5%[87.6 µM],-5.7%[87.6 µM],?,-4.2
Cc1ccc(C)c(C(=O)N[C@@H]2CN(Cc3ccccn3)C[C@H]2CN(C)C)c1,-3.8%,9.6%,?,11.3
O=C(Nc1cccc(-n2cccn2)c1)C1CCCN(Cc2cccc(F)c2F)C1 (stereo not drawn),-10.9%,-0.6%,i,0.1
Cc1cn2cc(CNC(=O)c3ccc(CN4CCCN(C)CC4)[nH]c3=O)nc2s1,-4.3%,?,28.2µM*,13.9
COc1ccc(-c2cc(C(=O)NC3CC3)c3c(C4CCNC4)noc3n2)cc1 (stereo not drawn),7.4%,5.0%,79.4µM*,-1.0
c1ccc(OCc2nn3c(CN4CCOCC4)nnc3s2)cc1,/,/,i,/

# Screening results as filed in PubChem BioAssay.
